Assay results reported in PubChem BioAssay (EPA / NIEHS).
Records with an inconclusive call do not appear. The source made the active and inactive calls. Rule for the calls, unless noted: active = hit-call score of the fitted dose curve at least 0.9, where 1 is the maximum; inconclusive = response in the unintended direction; inactive = score below 0.9.

Experiments:
[1] = IUF_NPC4_neurite_area_120hr: Leibniz Research Institute for Environmental Medicine (IUF) 120-hour Neuronal Morphology Assay for Neurite Area (NPC4) (AID 2284305)
How it was run: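 Neurite area is read out as the mean pixel area, excluding nuclei, of skeletonized TUBB3-positive neurons imaged after 120 h. Primary human neural progenitor spheres differentiated on poly-D-lysine/laminin with compound present from day 0. Activity was referenced to DMSO controls.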

[2] = IUF_NPC2-5_cytotoxicity_72hr: Cytotoxicity Assessment at 72 hours in the Leibniz Research Institute for Environmental Medicine (IUF) Neural Progenitor Cell Migration and Differentiation Assay for Cytotoxicity (NPC2-5) (AID 2284306);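 note: LDH release into supernatant measured by resorufin fluorescence marking membrane damage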
How it was run: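 Membrane integrity loss was scored from fluorescence (RFU) of resorufin generated by LDH in culture supernatant, 72 h after dosing. Differentiating human progenitor spheres received seven serial compound concentrations alongside a solvent control.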

[3] = IUF_NPC2-5_cytotoxicity_120hr: Cytotoxicity Assessment at 120 hours in the Leibniz Research Institute for Environmental Medicine (IUF) Neural Progenitor Cell Migration and Differentiation Assay (NPC2-5) (AID 2284307);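 for AC50: LDH released into supernatant as membrane damage marker via resorufin fluorescence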
How it was run: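 Membrane-integrity loss measured as LDH activity in medium supernatant via resazurin-to-resorufin fluorescence after 120 h exposure. hNPC spheres from GW 16-19 fetal cortex differentiated on poly-D-lysine/laminin, 37C, medium half-refreshed day 3; seven concentrations, DMSO max 0.1%.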

[4] = IUF_NPC2-5_cell_number_120hr: Cell Number Assessment at 120 hours in the Leibniz Research Institute for Environmental Medicine (IUF) Neural Progenitor Cell Migration and Differentiation Assay (NPC2-5) (AID 2284308; active = hit-call score of the fitted dose curve at least 0.9, where 1 is the maximum; inactive = score below 0.9;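 note: count of Hoechst-stained nuclei in migration zone around plated human neural progenitor spheres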)
How it was run: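 Counting of all Hoechst-stained nuclei in the migration area at 120 h, versus DMSO control. Primary hNPC spheres differentiated on poly-D-lysine/laminin in N2 medium at 37C, dosed from day 0 (7 concentrations, DMSO ≤0.1%), half-refed day 3.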

[5] = VALA_TUBHUV_Agonist_CellCount: Viability Assessment in the VALA Sciences human Umbilical Vein Endothelial Tubule Formation (TUBHUV) Agonism Assay (AID 2284309)
How it was run: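 HUVEC co-cultured 1:3 with HDF for 3 days in 10 ng/ml VEGF, then compounds added in VEGF medium for a further 3 days (72 h). Nuclear-stain/CD31 imaging cell count. Positive-direction fit versus 0.1% DMSO vehicle.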

[6] = IUF_NPC2-5_viability_120hr: Viability Assessment at 120 hours in the Leibniz Research Institute for Environmental Medicine (IUF) Neural Progenitor Cell Migration and Differentiation Assay (NPC2-5) (AID 2284312; active = hit-call score of the fitted dose curve at least 0.9, where 1 is the maximum; inactive = score below 0.9)
How it was run: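 Alamar blue resorufin fluorescence read after 5 days of differentiation, with compound present from day 0 and replenished at day 3. Primary hNPC spheres on laminin-coated plates, 37C; seven concentrations plus solvent control, fitted against DMSO.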

[7] = VALA_TUBIPS_Antagonist_TubuleLength: VALA Sciences human iPS-derived Endothelial Tubule Formation (TUBIPS) Antagonist Assay (AID 2284313)
How it was run: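 Cells grown 3 days with 10 ng/ml VEGF, then exposed to compounds in VEGF medium for another 3 days. After fixation, nuclear stain and CD31 immunofluorescence imaging gave mean total tubule length against 0.1% DMSO; suramin (100 uM) inhibition control.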

[8] = VALA_MIGHUV2_WoundArea: VALA Sciences human Umbilical Vein Endothelial Cell Migration (MIGHUV) Assay, Area of Scratch Wound after Recovery (AID 2284316)
How it was run: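 HUVEC seeded at 9000 cells/well, scratched after 24 h; test chemical added within 30 min, 6-point concentration response in triplicate (0.1% DMSO vehicle). After 24 h wound recovery, cells fixed and Hoechst-stained nuclei in wound area imaged; Cytochalasin D reference control.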

[9] = CCTE_Mundy_HCI_iCellGluta_NOG_NeuriteLength: CCTE's Neurite Outgrowth Assay in iCellGluta cells for Neurite Length, Mundy Lab (AID 2284318)
How it was run: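 Automated high-content imaging of betaIII-tubulin (Alexa Fluor-488) and Hoechst-stained cells gave neurite length, normalized to the DMSO baseline.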

[10] = VALA_TUBHUV_Antagonist_TubuleLength: VALA Sciences human Umbilical Vein Endothelial Tubule Formation (TUBHUV) Antagonism Assay (AID 2284325)
How it was run: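 HUVEC–HDF co-culture (1:3) pre-grown 3 days with 10 ng/ml VEGF, then 3 days with compound plus VEGF. Fixed, nuclear and CD31 stained; total tubule length by imaging versus 0.1% DMSO; suramin 100 uM positive control.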

[11] = IUF_NPC1_cytotoxicity_72hr: Cytotoxicity Assessment at 72 hours in the Leibniz Research Institute for Environmental Medicine (IUF) Neural Progenitor Cell Proliferation Assay (NPC1) (AID 2284332);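 note: rising LDH signal means more cytotoxicity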
How it was run: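 hNPC spheres (fetal brain, gestational week 16-19) grown under proliferative EGF/FGF conditions, pH 7.2-7.6, were treated continuously for 72 h. Cytotoxicity came from LDH-coupled resazurin fluorescence in each well's supernatant.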

[12] = CCTE_Deisenroth_5AR_NBTE_donor: CCTE's 5alpha-reductase NanoBRET Target Engagement Assay […], Deisenroth Lab (AID 2284319; active = hit-call score of the fitted dose curve at least 0.9, where 1 is the maximum; inactive = score below 0.9); details: actives raise or lower the signal
How it was run: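 HEK293T cells transiently expressing SRD5A2-NanoLuc, exposed 5 h to chemicals (8 points, 10 nM - 29.9 uM), with testosterone tracer for the final 2 h. Donor luminescence at 460 nm read after Nano-Glo substrate plus extracellular NanoLuc inhibitor; bidirectional fit versus DMSO.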

[13] = CCTE_Deisenroth_5AR_NBTE_acceptor: CCTE's 5alpha-reductase NanoBRET Target Engagement Assay - Autofluorescence Screen, Deisenroth Lab (AID 2284321; active = hit-call score of the fitted dose curve at least 0.9, where 1 is the maximum; inactive = score below 0.9;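 note: compound fluorescence in the acceptor channel under 460 nm excitation flags autofluorescence artifacts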); details: actives raise or lower the signal
How it was run: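 Acceptor-channel fluorescence flags artifacts, with excitation fixed at 460 nm. Nominal 100 uM chemical samples were read in triplicate runs, and signal changes were fitted in both directions relative to DMSO.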

SRD5A2 (gene 6716) = assay: CCTE_Deisenroth_5AR_NBTE_ratio: CCTE's 5alpha-reductase NanoBRET Target Engagement Assay - Ratio, Deisenroth Lab (AID 2284322; active = hit-call score of the fitted dose curve at least 0.9, where 1 is the maximum; inactive = score below 0.9); details: actives raise or lower the signal
How it was run: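 Reverse-transfect HEK293T with pNLF1-C-SRD5A2, express 20 h. Pre-incubate cells with chemical 3 h (8-point series, 10 nM - 29.9 uM, duplicate). Add testosterone tracer, 2 h more. Add substrate/inhibitor, read donor and acceptor emission.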

[14] = TAMU_PeakParms_SingleDonor1434_Asystole: Texas A&M University (TAMU) 1.5-hr Human Induced Pluripotent Stem Cell (iPSC)-derived Cardiomyocytes Calcium (Ca+2) Flux Assay for Cardiotoxicity: Asystole (quiescence of beating) (AID 2284328)
How it was run: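 Average Ca2+-flux peak frequency (beats/s) was recorded in single-donor iPSC-derived cardiomyocytes after 90 min exposure (0.2–100 uM final, 0.5% DMSO). Asystole POD set as EC95 against DMSO, no preprocessing.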

[15] = VALA_TUBIPS_Agonist_TubuleLength: VALA Sciences human iPS-derived Endothelial Tubule Formation (TUBIPS) Agonism Assay (AID 2284311)
How it was run: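 Human iPS-derived endothelial cells were exposed to compound for 72 h. Tubule formation was imaged by high-content fluorescence and scored as gain of signal relative to DMSO vehicle (agonist mode).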

[16] = VALA_MIGHUV2_Bcatenin: VALA Sciences human Umbilical Vein Endothelial Cell Migration (MIGHUV) Assay, Nuclear Translocation of beta-Catenin after Recovery (AID 2284315)
How it was run: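 HUVEC (4000 cells/well) scratch-wounded, dosed within 30 min over 6 concentrations in triplicate, recovered 24 h. After fixation, Hoechst and anti-beta-catenin immunofluorescence imaged for nuclear CTNB. Gain of signal versus 0.1% DMSO.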

Measured: AC50

CC(C)(C)c1ccc(CSc2cnn(C(C)(C)C)c(=O)c2Cl)cc1
active: [5] 20.3 µM | [8] 7.5 µM | [9] 0.15 µM
inactive: [1] | [2] | [3] | [4] | [6] | [7] | [10] | [11]

Cc1ccc(-c2c(Cl)nc(C#N)n2S(=O)(=O)N(C)C)cc1
active: [1] 26.1 µM | [3] 33 µM | [4] 13.2 µM | [6] 11.7 µM | [9] 32.6 µM
inactive: [2] | [11]

CN(C)C(=S)SSC(=S)N(C)C
active: [1] 27.5 µM | [2] 26.4 µM | [3] 13 µM | [4] 26.1 µM | [6] 29.1 µM | [9] 0.0483 µM | [11] 20.5 µM

CCCCNC(=O)OCC#CI
active: [12] 50 µM | [13] 50 µM | SRD5A2 (gene 6716) 50 µM
inactive: [14]

COC(=O)N(OC)c1ccccc1COc1ccn(-c2ccc(Cl)cc2)n1
inactive: [2] | [12] | [13] | [11]
active: [1] 0.167 µM | [3] 2.12 µM | [4] 3.23 µM | [6] 1.55 µM | [9] 2.57 µM | SRD5A2 (gene 6716) 34.1 µM

CCCCC(CC)COC(=O)c1ccccc1C(=O)OCC(CC)CCCC (stereo not drawn)
active: [9] 36.1 µM
inactive: [2] | [3] | [4] | [6] | [14] | [11]

N#Cc1nn(-c2c(Cl)cc(C(F)(F)F)cc2Cl)c(N)c1S(=O)C(F)(F)F (stereo not drawn)
inactive: [2] | [3] | [15] | [6] | [7] | [16] | [9] | [10] | [11]
active: [1] 14.3 µM | [4] 14.2 µM

C=CC1(C)OC(=O)N(c2cc(Cl)cc(Cl)c2)C1=O (stereo not drawn)
active: [9] 19.4 µM
inactive: [2] | [3] | [4] | [6] | [11]
